The panel holds about 83,000 compounds, 20% with a hit somewhere; the sample as a whole holds those more often.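 Negative percent growth values reflect cell death: -40 means 40% of the cells present at the start died, and -100 means all died.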 Values without a mark were called inactive. The source made the active and inactive calls. Rule for the calls: active = growth percent below 10; inactive = the rest.
Tests used:
Assay in all cases: NCI-60 one-dose screen, 48 h (100 = growth as untreated, 0 = no growth, -100 = all killed)
Conditions in all cases: 10 µM unless noted
RPMI-8226 leukemia = system: RPMI-8226 leukemia
OVCAR-8 ovarian = system: OVCAR-8 ovarian
OVCAR-5 ovarian = system: OVCAR-5 ovarian
OVCAR-4 ovarian = system: OVCAR-4 ovarian
SK-OV-3 ovarian = system: SK-OV-3 ovarian
IGROV1 ovarian = system: IGROV1 ovarian
OVCAR-3 ovarian = system: OVCAR-3 ovarian
HS 578T breast = system: HS 578T breast
NCI/ADR-RES ovarian = system: NCI/ADR-RES ovarian
T-47D breast = system: T-47D breast

Structure (SMILES) | growth (RPMI-8226 leukemia) | growth (OVCAR-8 ovarian) | growth (OVCAR-5 ovarian) | growth (OVCAR-4 ovarian) | growth (SK-OV-3 ovarian) | growth (IGROV1 ovarian) | growth (OVCAR-3 ovarian) | growth (HS 578T breast) | growth (NCI/ADR-RES ovarian) | growth (T-47D breast)
COc1ccc(-c2oc3cc(O)c(OC)c(O)c3c(=O)c2OC)cc1O | 12.3% | 25.3% | 57% | 65.6% | 24.5% | 12.2% | -40.1% (active) | -27.4% (active) | -4.16% (active) | 53.1%
C=CCOc1ccc2c(c1)CC[C@@H]1[C@@H]2CC[C@@]2(C)[C@H]1CC[C@]2(C)O | 51.8% | 66.4% | 75.3% | 89.4% | 93.9% | 104% | 111% | 93% | 90.5% | 79.9%
Cc1c(N(C)CS(=O)(=O)O)c(=O)n(-c2ccccc2)n1C | 99.2% | 109% | 106% | 116% | 104% | 103% | 118% | 125% | 109% | 107%
COC(=O)CCC1=C(C)C(C)=N/C1=C\c1[nH]c(-c2ccc[nH]2)cc1OC | -61.8% (active) | 5.55% (active) | 22.7% | 11.8% | 16.2% | 18.4% | -34.5% (active) | -6.06% (active) | 6.26% (active) | 7.35% (active)
O=NC1CC=CCC1c1ccccc1 (stereo not given) | 114% | 108% | 94.5% | 106% | 111% | 111% | 118% | 125% | 104% | 111%
C=C(C)[C@@H]1C[C@H](O)Cc2cc(Cl)cc(Cl)c2N1 | 116% | 99.6% | 81.9% | 103% | 101% | 105% | 108% | 100% | 102% | 99.3%
O=C(C=C=Nc1ccccc1)C(=O)N=C=Cc1ccccc1 | -59.5% (active) | 60.8% | 75.5% | 50.6% | 107% | 51.5% | 13.5% | 94.8% | 65.5% | 17.7%
C/C(=N/N=C(N)N)c1ccc(Cl)cc1 | 89.8% | 110% | 87.8% | 92.9% | 89.5% | 14.6% | 110% | 272% | 86.5% | 79.3%
COc1ccc(-c2cn(-c3ccccc3)c(-c3ccccc3)n2)cc1OC | 25.8% | 75.3% | 119% | 67.3% | 209% | 83.7% | 37.2% | 103% | 86.2% | 131%
O=C1OC(c2ccc(-c3ccccc3)cc2)=C/C1=C/c1cccs1 | 138% | 78.9% | 98.5% | 65.5% | 128% | 93% | 89.2% | 98.4% | 86.5% | 33.6%
c1cncc(CNc2ccccc2-c2nnc(Nc3ccc4c(c3)OCO4)o2)c1 | 27.5% | 26.1% | 25.2% | 36.3% | -3.15% (active) | 25.2% | -22% (active) | 35.4% | 19.4% | 43.5%
C=CCCCCCCCCC(=O)[O][Sn]([CH2]CCC)([CH2]CCC)[CH2]CCC | -27.3% (active) | -74.2% (active) | -89.4% (active) | -96.7% (active) | -98.8% (active) | -72.9% (active) | -97.9% (active) | -46.4% (active) | -90.3% (active) | -71.5% (active)
COC(=O)CC1=C(C)/C(=C/c2[nH]c(-c3ccc[nH]3)cc2OC)N=C1C | -55.3% (active) | 6.58% (active) | 18.7% | 10.5% | 20.2% | 11.3% | -17.7% (active) | -14.9% (active) | 5.14% (active) | 0.172% (active)
Cc1c(C(N)=O)sc2ncn(CC(=O)Nc3ccc(Cl)cc3)c(=O)c12 | 101% | 105% | 85.5% | 110% | 106% | 533% | 122% | 139% | 102% | 102%

From PubChem BioAssay (NCI)
